D2 PAM-1: positive allosteric modulators of human D2 dopamine receptor. P14416. DiscoveRx D2 beta-arrestin cells, luminescence, 90 min; 100% = 57 uM dopamine signal. potentiation, % (no concentration beside the values). hit rate 0.23% among 360,000. AID 624464; in the data active = potentiation above about 50%; inconclusive = mostly about 30% to 49%
Target sequence (P14416 whole entry, looked up): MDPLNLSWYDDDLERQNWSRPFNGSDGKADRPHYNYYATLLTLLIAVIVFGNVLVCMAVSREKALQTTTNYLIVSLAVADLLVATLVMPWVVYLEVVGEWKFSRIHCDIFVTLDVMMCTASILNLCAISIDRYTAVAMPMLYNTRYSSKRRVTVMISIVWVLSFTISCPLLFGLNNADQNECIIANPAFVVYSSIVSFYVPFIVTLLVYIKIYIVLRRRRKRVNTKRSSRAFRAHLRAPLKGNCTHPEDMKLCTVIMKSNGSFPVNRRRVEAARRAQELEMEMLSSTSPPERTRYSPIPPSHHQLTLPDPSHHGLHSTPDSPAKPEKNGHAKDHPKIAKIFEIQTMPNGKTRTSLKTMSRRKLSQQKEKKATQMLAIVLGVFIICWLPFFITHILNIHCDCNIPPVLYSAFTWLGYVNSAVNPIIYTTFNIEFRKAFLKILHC
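D2 cells co-treated with compound plus 50 nM dopamine (EC20) for 90 min at 37 deg C to detect potentiation. Beta-arrestin recruitment was read as enzyme-fragment luminescence after 1 h at ambient temperature. Full response was set by 57 uM dopamine.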
D2 antagonist: D2 dopamine receptor (human) antagonism. AID 485344. inhibition, % at 10 µM. hit rate 2% among 340,000. P14416. HEK293 TREx D2 cells, calcium flux, dopamine EC80; in the data active = inhibition above about 30%; inactive = below that, where a call was filed; also: 0% is about no effect
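Read-out: kinetic calcium fluorescence (1 cycle/s) in inducible HEK293 T-REx D2 cells after an EC80 dopamine addition that followed 180 s compound preincubation. Loss of the dopamine response indicates antagonism.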
D2 PAM-2: positive allosteric modulators of human D2 dopamine receptor; P14416; HEK293 T-REx D2, calcium flux, EC20 dopamine potentiation; potentiation, % at 10 µM; hit rate 0.34% among 340,000;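 active = potentiation over 3 SD above the plate norm, cut at about 30% in these data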; also: 0% is about no effect
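Using a no-wash calcium dye in inducible, force-coupled HEK293 Trex cells expressing D2, we tracked fluorescence each second for 180 s after compound, then for 180 s after EC20 dopamine to detect augmented signalling.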
D2 ag-1: agonists of human D2 dopamine receptor (beta-arrestin); DiscoveRx PathHunter D2 beta-arrestin, luminescence, 90 min; 100% = 57 uM dopamine signal; activation, % (test concentration not listed); P14416; hit rate 0.084% among 360,000; in the data active = activation above about 40%; inconclusive = between about 15% and that limit
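Agonist mode: compounds alone added to overnight-plated D2 PathHunter cells for 90 min at 37 C, with 57 uM final dopamine (EC100) defining full response. Beta-arrestin recruitment detected by chemiluminescent reagent, read after 1 h at ambient temperature.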
D2 ag-2: D2 dopamine receptor (human) agonism | P14416 | HEK293 T-REx D2 cells, calcium flux agonist mode | activation, % at 2 µM | hit rate 0.53% among 340,000 | AID 485358;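 active = activation over 3 SD above normal in the single-dose calcium agonist read, cut at about 30% in these data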; also: 0% is about no effect
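In this primary screen, compounds producing a positive calcium signal within 180 s of addition to tetracycline-induced, force-coupled HEK293 Trex D2 cells are flagged; cells are dye-loaded with a no-wash calcium kit beforehand.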
* = called active by the depositor; ? = inconclusive; / = no result shown. In the library only some 2.4% were active in any assay of this set; here they are far more common.

SMILES | D2 PAM-1 | D2 antagonist | D2 PAM-2 | D2 ag-1 | D2 ag-2
COc1ccc(Cl)cc1NC(=S)N1CCN(c2ncccn2)CC1 | -2 | 12 | 5 | 2 | 12
CC(C)COc1ccc(-c2nnc(-c3ccco3)o2)cc1 | -11 | 28 | 30* | -1 | -1
CC1(C)S[C@@H]2[C@H](NC(=O)[C@H](N)c3ccccc3)C(=O)N2[C@H]1C(=O)O | 1 | -20 | 3 | -6 | 1
CCOc1ccccc1NC(=O)CN1C(=O)C2(SCC(=O)N2c2ccc(C)cc2)c2ccccc21 (stereo not given) | / | / | 4 | / | 0
COCC(=O)Nc1ncc(S(=O)(=O)c2ccc([N+](=O)[O-])cc2)s1 | ? | 3 | -3 | ? | 0
CCc1cccc(NC(=O)Cn2nc(-c3cc(C)ccc3C)ccc2=O)c1 | / | / | 6 | / | 0
O=c1cc(N2CCOCC2)[nH]c(=O)n1-c1ccc(Cl)cc1 | -12 | 41* | -4 | -3 | 0
COc1ccc2oc(C(=O)OCC(=O)Nc3cccc(S(=O)(=O)N4CCOCC4)c3)c(C)c2c1 | -1 | -4 | 2 | 3 | 1
COCCCNc1nc2c(c(=O)n(C)c(=O)n2C)n1Cc1cccc(OC)c1 | -9 | 40* | 14 | 1 | 0
Cc1ccc2cccc(NC(=S)NC(=O)c3ccccc3)c2n1 | -13 | 4 | 33* | -3 | 0
Fc1ccc(N2CCN(Cc3cnc(Cl)s3)CC2)cc1 | -14 | -12 | -12 | -1 | 39*
O=C(N/N=C/c1ccsc1)C1CC1 | -3 | 0 | 40* | -2 | 0
Cc1nn(-c2ccc(Cl)cc2)c2sc(C(=O)N3CCN(c4ccccn4)CC3)cc12 | -7 | 1 | 32* | 1 | -1
CN1C(C(=O)NCc2cccc(C(F)(F)F)c2)CC2Cn3c(nc4cc5ccccc5cc43)C21 (stereo not given) | -3 | 43* | 7 | 0 | 1
S=C(Nc1cccc(Cl)c1)N1CCN(c2ccccn2)CC1 | -1 | -15 | -11 | -5 | 2
COc1cc(Cl)c(S(=O)(=O)NCCc2c(C)[nH]c3c(C)cccc23)cc1Cl | / | / | 14 | / | /
CCSc1nnc2c(n1)OC1(CCCC1)Nc1ccccc1-2 | 1 | 39* | 1 | -2 | -2
O=C(CCS(=O)(=O)Cc1ccc(Cl)cc1)NCCCN1CCN(c2ccccc2F)CC1 | 3 | 1 | 23 | 2 | 0
COc1ccc(C)cc1NC(=O)CN1CCN(S(=O)(=O)c2ccc(Br)cc2)CC1 | 4 | 34* | 2 | 0 | 0
CCNC(=O)c1ccccc1SCC(=O)Nc1ccc(F)cc1 | -7 | 23 | 35* | -3 | 0
COc1cc(C(=S)N2CCOCC2)ccc1OC(=O)c1ccc([N+](=O)[O-])cc1[N+](=O)[O-] | 61* | 5 | -2 | 59* | 0
CC(=O)Nc1ccccc1C(=O)N1CC(C)OC(C)C1 (stereo not given) | -16 | 1 | 40* | -1 | 1
O=C(Nc1ccc(S(=O)(=O)NC2=NCCCCC2)cc1)c1ccc([N+](=O)[O-])s1 | 68* | -20 | -3 | 7 | 0
O=C(CSc1nc2c([nH]c3ccccc32)c(=O)n1-c1ccc(F)cc1)NCc1ccc(F)cc1 | / | / | 2 | / | 0
CC1CCN(S(=O)(=O)N2CCC(C(=O)NCc3ccccc3Cl)CC2)CC1 | / | / | 28 | / | 0
SMILES | D2 PAM-1 | D2 antagonist | D2 PAM-2 | D2 ag-1 | D2 ag-2
COc1ccc(Oc2ncnc3sccc23)cc1 | 2 | 9 | 7 | -2 | 0
O=C(CSc1nnc(-c2ccccc2)c(-c2ccccc2)n1)NC1CCCC1 | / | / | -3 | / | 0
Cc1cc(C)c2c(=O)n(CC(=O)NCCCN3CCOCC3)sc2n1 | -5 | 3 | -4 | 3 | 0
CCCCSc1nnc2c(n1)OC(c1ccc(Br)s1)Nc1ccccc1-2 (stereo not given) | / | / | -8 | / | -1
CN(CCCCN1CCOCC1)Cc1nc(-c2ccc3c(c2)OCO3)no1 | -12 | 2 | -3 | -1 | 0
COc1ccc2[nH]c(=O)c(CN(C(=O)c3cccc(Cl)c3)c3cccc(C)c3)cc2c1 | / | / | 3 | / | -1
CCOc1cc(/C=N/NC(=O)c2cccnc2)ccc1O | 3 | 31* | 4 | -8 | 0
Cc1ccc(C(=O)Nc2ccccc2C(=O)O)cc1S(=O)(=O)N1CCCCCC1 | / | / | 3 | / | 1
Cc1cc(NC(=O)C2CCCN2C(=O)Nc2c(C)cccc2C)ccc1-n1cnnn1 (stereo not given) | -13 | 15 | 14 | -2 | 0
Cc1ccc(CN(C(=O)COc2ccc(C(C)(C)C)cc2)C2CCS(=O)(=O)C2)o1 (stereo not given) | / | / | 2 | / | 6
COc1cc(C(=O)NC23CC4CC(CC(C4)C2)C3)cc(OC)c1OC | -7 | 10 | -9 | -6 | 0
COc1cc2nc(Nc3ccc(C)c(C)c3)nc(N)c2cc1OC | -12 | 30* | 5 | -3 | -1
O=C(NCC1CCOCC1)c1ccc2nc(Cc3cccc(Cl)c3)oc2c1 | -5 | 61* | -22 | -5 | 1
COc1ccc(CC(=O)N/N=C/c2ccc(-c3ccc(F)cc3)o2)cc1OC | -8 | 4 | -17 | 1 | 40*
Cc1cc(NC(=O)CCC(=O)N(Cc2ccco2)C2(C(=O)NC3CCCCC3)CCCCC2)no1 | -7 | -11 | 0 | -4 | -1
COCc1cc(C)n(CC(=O)Nc2ccc(NC(C)=O)cc2)c(=O)c1C#N | / | / | -9 | / | 1
COc1ccc(CCN(C)CC(O)COc2ccc(C(C)=O)cc2OC)cc1OC (stereo not given) | -8 | 36* | 2 | -2 | 0
Oc1ccc(N=Cc2ccc(-c3cccs3)s2)cc1 | 56* | -1 | 8 | 12 | 0
CS(=O)(=O)N1CCc2cc(C(=O)Nc3ccc(Cl)c(C(F)(F)F)c3)ccc21 | / | / | -25 | / | 0
CCOc1ccc(Nc2nc(N)c(C(=O)c3ccccc3Cl)s2)cc1 | / | / | 2 | / | 0
COc1cccc(C(=O)NCC(=O)N2CCC3(CC2)NCCc2[nH]cnc23)c1OC | -3 | 30* | 4 | -1 | 0
CCOC(=O)C1CCCN(C(=O)Cn2ncn3c(cc4sc(CC)cc43)c2=O)C1 (stereo not given) | / | / | -8 | / | 0
COc1ccccc1C1CCN(Cc2cccc3ccccc23)CC1 | -11 | 82* | -34 | 0 | -3
COc1ccc(CNC(=O)C(C)OC(=O)c2cccs2)cc1 (stereo not given) | 1 | -3 | 33* | -4 | 0
COC(=O)C1Sc2[nH]c(=O)sc2C(c2ccc(Cl)cc2)C1C(=O)OC (stereo not given) | -2 | 38* | 5 | -3 | -1
Cc1ccc(C)c(NC(=O)CSc2cn(CC(=O)N3CCCCC3)c3ccccc23)c1 | / | / | -6 | / | 1

Assay outcomes as filed in PubChem BioAssay.
